Source: PubChem BioAssay
HP1b chromo inh – inhibitors of HP1-beta chromodomain binding to methylated histone tails; AlphaScreen HP1-beta / biotin-H3K9me3 peptide binding; Potency, µM (top dose mostly 114 µM), without a hit: top-dose activity change, negative = inhibition, hits mostly inhibitors; hit rate 0.56% among 390,000; AID 540317; also: nearly all actives have a fitted effect of over 70% in size
Target sequence (P83916 whole entry, looked up): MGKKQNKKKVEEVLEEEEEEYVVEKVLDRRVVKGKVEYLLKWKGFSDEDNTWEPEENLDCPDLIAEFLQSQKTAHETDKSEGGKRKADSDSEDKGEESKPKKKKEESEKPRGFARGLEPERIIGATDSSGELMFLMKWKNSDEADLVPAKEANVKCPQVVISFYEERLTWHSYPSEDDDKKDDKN
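HP1-beta protein (50 nM final) preincubated 30 min at room temperature with biotinylated H3(1-18)K9me3 peptide (50 nM) in PBS pH 7.4, 0.01% Tween-20, then compound added for 30 min. AlphaScreen streptavidin donor/nickel chelate acceptor beads (10 ug/mL final), 30 min dark, luminescence read.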
G9a inh – blocks human histone lysine methyltransferase G9a; Potency, µM (top dose mostly 102 µM), without a hit: top-dose activity, negative = inhibition, most hits filed as inhibitors; G9a H3K9 monomethylation, AlphaScreen, 2 h; hit rate 8.8% among 350,000; Q96KQ7; also: % is scaled to controls: 0 for no effect and ±100 for the full control effect; nearly all actives have a fitted effect of over 75% in size
Target sequence (Q96KQ7 913-1193 limits assumed): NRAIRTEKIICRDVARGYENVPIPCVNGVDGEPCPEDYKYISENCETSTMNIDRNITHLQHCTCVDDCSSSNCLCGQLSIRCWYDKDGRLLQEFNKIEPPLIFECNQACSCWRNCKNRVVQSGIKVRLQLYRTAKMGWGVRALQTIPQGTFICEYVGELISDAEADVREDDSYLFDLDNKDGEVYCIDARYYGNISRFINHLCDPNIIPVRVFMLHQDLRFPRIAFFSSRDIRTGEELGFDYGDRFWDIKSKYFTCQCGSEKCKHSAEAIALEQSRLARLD
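Using a bead-based AlphaScreen, monomethylated H3K9 product from 2 h room-temperature reactions (G9a 20 nM, peptide 500 nM, SAM 20 uM) was detected with 0.5 ug/mL rabbit anti-H3K9me1 antibody.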
JMJD2A Tudor – blocks the human JMJD2A Tudor domain; O75164; hit rate 4.4% among 390,000; AlphaScreen JMJD2A-Tudor / H3K4me3 peptide binding; Potency, µM (series often up to 114 µM), for inactives: top-dose activity change, negative = inhibition, hits mostly inhibitors; AID 504339; also: % is scaled to controls: 0 for no effect and ±100 for the full control effect; nearly all actives have a fitted effect of over 50% in size
BAZ2B inh – BAZ2B (human) inhibition. Q9UIF8. AlphaScreen BAZ2B-H3K14Ac peptide displacement. Potency, µM (top dose mostly 114 µM), inactives show at the highest dose activity change, negative = inhibition, actives largely listed as inhibitors. hit rate 4.4% among 360,000; also: % is scaled to controls: 0 for no effect and ±100 for the full control effect; nearly all actives have a fitted effect of over 60% in size
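BAZ2B (50 nM) with biotin-H3(5-23)K14Ac peptide (50 nM) in PBS pH 7.4, 0.01% Tween-20, preformed 30 min, then compound 30 min at room temperature; top concentration 110uM. AlphaScreen streptavidin donor/nickel chelate acceptor beads (10 ug/mL final), 20 min dark, signal read.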
L3MBTL1 inh – blocks human L3MBTL1 | Q9Y468 | AlphaScreen L3MBTL1–H3K9me1 peptide binding | Potency, µM (titrated, usually from 57.1 µM), inactives show at the highest dose activity, negative = inhibition, usual class: inhibitors | hit rate 0.66% among 230,000 | AID 485360; also: % is scaled to controls: 0 for no effect and ±100 for the full control effect; nearly all actives have a fitted effect of over 60% in size
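Read-out is AlphaScreen signal from streptavidin donor and nickel chelate acceptor beads (10 ug/mL final each) bridging L3MBTL1 (50 nM) and biotinylated K9-monomethylated H3(1-15) peptide (75 nM), after 30 min compound exposure at room temperature.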
The depositor's hits bear a star; u = inconclusive; x = not tested or not shown; [ ] = dose if it differs, or a comment. An excerpt weighted towards active compounds, which were near 11% of everything screened. Calls follow the shape of the dose curve; as a rule, active = well fitted inhibition curve with a large enough effect; inconclusive = small, poorly fitted or top-dose-only effect; inactive = no such curve, though single readings can be large or run the other way. Potency is read from the fitted curve at half-maximal effect.

SMILES	HP1b chromo inh	G9a inh	JMJD2A Tudor	BAZ2B inh	L3MBTL1 inh
Cc1cc(NCCCn2ccnc2)n2ncc(-c3ccc(Cl)cc3)c2n1	-2%	37%[59 µM]	u	u	-2%
Cc1ccc(C(=O)OC(C)C(=O)c2cc(C)c(C)cc2C)o1 (centres undefined)	43%	2%	8%	1%	x
COc1ccc(/C=N/N2C(=O)CSC2=S)cc1Br	-12%	2%[12.7 µM]	u	-1%	-28%
COc1cccc(-c2nnc3sc(CN4CCCCC4)cn23)c1	19%[57 µM]	13µM*	-7%	-38%	x
CCCc1ccc(C2=Nn3c(nnc3C(C)C)SC2)cc1	u	8.9µM*	-35%	-21%	x
CCc1ccccc1NC(=O)Nc1cc(C(=O)NCc2cccc(F)c2)ccc1N1CCCC1	32%	10%[12.7 µM]	-4%	-16%	x
COc1ccc(NC(=O)Cn2c(=O)n(-c3ccccc3)c(=O)c3c4c(sc32)CCCC4)cc1	32%	10%[59 µM]	-3%	3%	x
CC1CCCCN1C(=O)COc1ccccc1F (centres undefined)	-5%	10%	56µM*	8%	8%
Cc1nc(=S)c2ccccc2[nH]1	64%	u	-13%	3%	x
CC(C)NC(=S)N/N=C/c1cc(Br)ccc1O	u	3%[59 µM]	50µM*	18µM*	u
CCOc1ccc(C2C3=C(CC(C)(C)CC3=O)N(CC(=O)O)C3=C2C(=O)CC(C)(C)C3)cc1OCC	42%	50µM*	-15%	2%	-13%
COc1cc(OC)c(N(C)C(=O)c2nn(C)c3c2CSc2ccccc2-3)cc1Cl	42%	u	3%	5%	x
CCOC(=O)c1c[nH]n(-c2ccc(C)cc2)c1=O	40%	50µM*	-15%	-46%	-17%
COc1ccccc1/C=C\C=N\n1c(-c2ccc(Cl)cc2Cl)n[nH]c1=S	u	6.3µM*	u	u	-5%
O=C(CC1C(=O)N(c2ccc(F)cc2)C(=O)N1Cc1ccc2c(c1)OCO2)Nc1ccc(Cl)cc1 (centres undefined)	40%	4%[59 µM]	-5%	1%	x
O=C(CSc1nc2c(cnn2-c2ccccc2)c(=O)[nH]1)N1CCOCC1	-4%	-46%[0.0925 µM]	-18%[11.4 µM]	-4%	4%
CNS(=O)(=O)c1ccc2nc(NC(=O)c3ccc(N4C(=O)CCC4=O)cc3)sc2c1	13%	3.5µM*	u	-13%	x
O=C(CNC(=O)c1ccc(C(F)(F)F)cc1)OC(C(=O)Nc1cc(C(F)(F)F)ccc1Cl)c1ccccc1 (centres undefined)	x	x	-19%	x	x
O=C(N/N=C/c1ccccn1)c1ccc([N+](=O)[O-])cc1	29%	-32%	-17%	-38%	-18%
CCS(=O)(=O)NC(C)C(c1cccs1)N1CCN(c2ccc(OC)cc2)CC1 (centres undefined)	-17%	14µM*	-31%	x	x
COc1ccc(N2CCN(C(=O)C(C)n3c(=O)cc(C(F)(F)F)c4c(C)nn(C)c43)CC2)cc1 (centres undefined)	u	10µM*	-24%	35µM*	x
Cc1c(Cl)cccc1NC(=O)Cc1cccs1	54%	x	0%	3%	0%
O=C1C=C(NCc2ccccc2)c2ccccc2C1=O	5%	u	-33%	-31%	22µM*
COc1ccc(CN2CCC(C(=O)NCCc3ccc(OC)c(OC)c3)CC2)c(OC)c1	12%	-1%	-8%	2%	x
O=C(/C=C1\NC2(CCCC2)Cc2ccccc21)N1CCOCC1	-17%	32µM*	50µM*	u	-5%
S=c1[nH]nc(-c2ccco2)n1-c1ccccc1Cl	14%	u	5µM*	-21%	-7%
C/C(=N\NC(=O)CN(c1ccc(C)cc1)S(C)(=O)=O)c1cccs1	9%	-4%	-9%	-2%	-3%
COc1ccc2cc(/C(C)=N/NC(=S)Nc3cc(S(=O)(=O)N4CCOCC4)ccc3N3CCOCC3)ccc2c1	x	-104%[59 µM]	x	-5%	-7%
CC(=O)c1ccc(NC(=O)c2cccc(NC(=O)N3CCSc4ncccc43)c2)cc1	35%	u	6%	-11%	x
CN1CCc2c(sc(NC(=O)C3CCCN3S(=O)(=O)c3ccc(Cl)s3)c2C(N)=O)C1 (centres undefined)	17%	45µM*	-11%	-3%	-11%
